Assay [1] has as its target Peroxisome proliferator-activated receptor gamma (Homo sapiens) (UniProt P37231). As to the kind of experiment: qHTS assay to identify small molecule antagonists of the peroxisome proliferator-activated receptor gamma (PPARg) signaling pathway (AID 743191; calls by dose curve; also: series mostly up to about 63 µM; nearly all actives have a fitted effect of over 30% in size). Put shortly:
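GeneBLAzer PPARg UAS-bla HEK293H cells, 5 h post-plating, exposed to compounds 17 h at 37C. LiveBLAzer B/G FRET substrate added for 1 h at room temperature; beta-lactamase reporter read by fluorescence intensity.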
A general note: Quantitative high-throughput screening tests each substance at several concentrations.

Assay [2] can be described thus: qHTS assay to identify small molecule antagonists of the peroxisome proliferator-activated receptor gamma (PPARg) signaling pathway - cell viability counter screen (AID 743194). Also: nearly all actives have a fitted effect of over 55% in size. Put shortly: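 Cytotoxicity counter screen in PPARg-bla HEK293H cells, same wells as reporter assay. Compounds plus 50 nM rosiglitazone (final) for 17 h at 37 C, then viability read by CellTiter-Glo luminescence.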

The nature of assay [3]: qHTS assay for small molecule agonists of the antioxidant response element (ARE) signaling pathway (AID 743202; active = well fitted activation curve with a large enough effect in the signal ratio in the repeat runs, not every such curve was filed as active; the % refers to the signal ratio). Put shortly: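 Agonist mode reporter screen: HepG2 cells with ARE-controlled beta-lactamase are incubated with test compounds for 16 h at 37 C, and beta-lactamase activity is measured as fluorescence of cleaved B/G FRET substrate.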
Assay [4] is described as follows: qHTS assay for small molecule agonists of the antioxidant response element (ARE) signaling pathway - cell viability counter screen (AID 743203; calls by dose curve; also: nearly all actives have a fitted effect of over 55% in size). Put shortly:
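Cells (ARE-bla HepG2, 2,000/well) receive DMSO-dissolved compounds after a 5 hrs rest. Plates incubate 16 hrs at 37C/5% CO2. CellTiter-Glo luminescence is then recorded after 30 min at room temperature.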

Assay [5] in a line: qHTS assay for small molecule activators of the heat shock response signaling pathway - cell viability counter screen (AID 743209). Also: nearly all actives have a fitted effect of over 50% in size. Put shortly:
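Quantitative HTS format, Tox21 10K library. HeLa cells carrying an HSE-driven beta-lactamase reporter were treated 5 h at 37 C, then assessed for viability by CellTiter-Glo luminescence.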

Assay [6] is described as follows: qHTS assay to identify aromatase inhibitors - cell viability counter screen (AID 743084).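 Also: cells stimulated with testosterone during compound exposure; nearly all actives have a fitted effect of over 55% in size.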 Also: potency is read from the fitted curve at half-maximal effect.
The target of assay [7] is Peroxisome proliferator-activated receptor gamma (Homo sapiens) (UniProt P37231). Kind of assay: qHTS assay to identify small molecule agonists of the peroxisome proliferator-activated receptor gamma (PPARg) signaling pathway (AID 743094; active = well fitted activation curve with a large enough effect in the signal ratio in the repeat runs, not every such curve was filed as active; the % refers to the signal ratio). Put shortly: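 Stably transfected HEK293H cells (GeneBLAzer PPARg UAS-bla) were incubated with test substances for 17 h at 37C after a 5 h pre-incubation; beta-lactamase activity was then detected by FRET substrate fluorescence.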

A short description of assay [8]: qHTS assay for small molecule activators of the heat shock response signaling pathway (AID 743210; active = well fitted activation curve with a large enough effect in the signal ratio in the repeat runs, with a control signal flat, not every such curve was filed as active; the % refers to the signal ratio;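 also: HeLa cells with beta-lactamase reporter driven by heat shock elements; series mostly up to about 63 µM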). Put shortly: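 Quantitative high-throughput format using an engineered HeLa line in which heat shock response elements drive beta-lactamase; after 5 h with compound, cells received a B/G FRET substrate and fluorescence was read.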
Assay [9] in a line: qHTS assay to identify small molecule that activate the aryl hydrocarbon receptor (AhR) signaling pathway - cell viability counter screen (AID 743086).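 Also: HepG2 liver cells carrying the AhR DRE luciferase reporter; series mostly up to about 70 µM; nearly all actives have a fitted effect of over 45% in size.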 The gist of the method:
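HepG2-AhR-luc (HG2L7.5c1) cells, 4000/well, treated 24 h at 37 C with compound; viability measured as CellTiter-Fluor fluorescence after 30 min in the same wells as the luciferase read.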

Assay [10] deals with Aryl hydrocarbon receptor (Homo sapiens) (UniProt P35869). Kind of assay: qHTS assay to identify small molecule that activate the aryl hydrocarbon receptor (AhR) signaling pathway (AID 743085).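 Also: HG2L7.5c1 human HepG2 liver cells with stably integrated DRE-driven firefly reporter; series mostly up to about 70 µM; nearly all actives have a fitted effect of over 15% in size.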 The gist of the method:
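HepG2 cells stably carrying a 20-DRE firefly luciferase reporter (HG2L7.5c1) treated with compound for 24 hr at 37C. Luciferase read by ONE-Glo luminescence, with CellTiter-Fluor viability read first.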

Inconclusive results are not listed. A number with no mark means an inactive call. Active and inactive are the calls of the source. Unless noted, calls follow the shape of the dose curve; as a rule, active = well fitted curve in the direction sought with a large enough effect in the repeat runs; inconclusive = weak or mixed curves; inactive = no such curve, though single readings can be large; an effect the other way counts as inactive or inconclusive.

Data on 33 compounds can be found in PubChem BioAssay (Tox21).

Chain of Peroxisome proliferator-activated receptor gamma (Homo sapiens) (P37231 whole entry, looked up): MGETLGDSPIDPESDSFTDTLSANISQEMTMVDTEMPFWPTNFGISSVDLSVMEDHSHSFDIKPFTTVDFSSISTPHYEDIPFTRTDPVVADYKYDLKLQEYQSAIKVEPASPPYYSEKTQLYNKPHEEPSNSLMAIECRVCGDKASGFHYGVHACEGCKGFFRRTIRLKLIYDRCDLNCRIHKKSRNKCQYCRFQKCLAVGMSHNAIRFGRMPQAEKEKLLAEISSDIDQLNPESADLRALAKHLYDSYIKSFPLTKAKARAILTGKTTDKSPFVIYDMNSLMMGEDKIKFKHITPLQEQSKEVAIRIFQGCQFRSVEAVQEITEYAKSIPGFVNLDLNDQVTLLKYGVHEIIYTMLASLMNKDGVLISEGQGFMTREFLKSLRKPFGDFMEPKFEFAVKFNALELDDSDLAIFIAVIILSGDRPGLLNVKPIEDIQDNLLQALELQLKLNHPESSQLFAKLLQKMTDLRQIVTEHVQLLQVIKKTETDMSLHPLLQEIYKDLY
Chain of Aryl hydrocarbon receptor (Homo sapiens) (P35869 whole entry, looked up): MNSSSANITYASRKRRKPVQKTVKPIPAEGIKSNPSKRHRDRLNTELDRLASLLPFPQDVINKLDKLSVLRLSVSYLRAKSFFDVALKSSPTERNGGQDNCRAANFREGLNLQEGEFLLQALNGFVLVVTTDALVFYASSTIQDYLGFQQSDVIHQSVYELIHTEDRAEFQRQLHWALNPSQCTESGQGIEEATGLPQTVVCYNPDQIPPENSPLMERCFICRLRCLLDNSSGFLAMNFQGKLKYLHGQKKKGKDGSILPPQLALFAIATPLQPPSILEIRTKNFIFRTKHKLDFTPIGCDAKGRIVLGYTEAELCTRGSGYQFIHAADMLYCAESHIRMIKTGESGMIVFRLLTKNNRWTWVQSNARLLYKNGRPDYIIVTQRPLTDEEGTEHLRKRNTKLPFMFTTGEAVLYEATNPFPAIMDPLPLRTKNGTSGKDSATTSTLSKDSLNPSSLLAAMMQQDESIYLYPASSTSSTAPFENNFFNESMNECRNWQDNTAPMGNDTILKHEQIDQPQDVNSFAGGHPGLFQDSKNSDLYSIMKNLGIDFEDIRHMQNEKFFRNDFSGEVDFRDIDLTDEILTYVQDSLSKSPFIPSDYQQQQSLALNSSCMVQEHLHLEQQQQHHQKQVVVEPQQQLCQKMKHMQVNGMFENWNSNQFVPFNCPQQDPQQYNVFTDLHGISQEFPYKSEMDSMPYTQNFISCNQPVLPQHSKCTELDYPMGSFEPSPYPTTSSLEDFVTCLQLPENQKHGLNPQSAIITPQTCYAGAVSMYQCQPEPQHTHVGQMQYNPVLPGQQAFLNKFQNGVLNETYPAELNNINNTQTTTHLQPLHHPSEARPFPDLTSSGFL

Consider `Nc1ccc(C(=O)OCC(O)CO)cc1` (stereo unspecified), for which the Potency entry in assay [1] and in assay [3] was “inactive” each time. The compound was classed as inactive in assay [2], in assay [4] and in [5].
As to `Nc1c(NC/C=C\COc2cc(CN3CCCCC3)ccn2)c(=O)c1=O`, the Potency in assay [6] was 13.3 µM (active). In addition, the call in assay [7], in [2], in [4], in [5] and in assay [8] was inactive. For the same compound, in assay [1], the Potency result is “inactive”.
Regarding `C=CCOCC(CO)(COCC=C)COCC=C`, the Potency entry in [6], in assay [9] and in [3] was “inactive” in each case. Besides, the compound was classed as inactive in [4], in assay [5] and in [8].
On to `CC(=O)N(CC(O)CO)c1c(I)c(C(=O)NCC(O)CO)c(I)c(C(=O)NCC(O)CO)c1I` (stereo unspecified), for which the Potency result in [10], in assay [1] and in assay [3] was “inactive” in each case. Also, the result in assay [7], in assay [2], in [4], in [5] and in assay [8] was inactive.
`CNC(=O)C(c1ccccc1)c1ccccc1`: the Potency result in assay [10], in [9] and in [3] was “inactive” throughout. Besides, the result in assay [2], in assay [4] and in assay [5] was inactive.
For the compound `CNCc1ccccc1`, the Potency entry in assay [6], in assay [1] and in assay [3] was “inactive” each time. Further, the outcome in assay [7], in assay [2] and in assay [4] was inactive.
For the compound `CC(=O)OC[C@H]1O[C@@H](OC(C)=O)[C@H](OC(C)=O)[C@@H]1OC(C)=O`, in assay [1], the Potency entry was “inactive”. For the same compound, the call in assay [2], in assay [4] and in assay [5] was inactive.
Regarding `Cc1nc2n(c(=O)c1CCN1CCC(C(=O)c3ccc(F)cc3)CC1)CCS2`, the Potency result in assay [1] was “inactive”. Besides, the outcome in assay [2], in assay [4], in assay [5] and in assay [8] was inactive.
With `CCCCCN(CCCOC)C(=O)C(CCC(=O)O)NC(=O)c1ccc(Cl)c(Cl)c1` (stereo unspecified), the Potency entry in assay [1] and in [3] was “inactive” throughout. For the same compound, the call in assay [2] and in [4] was inactive.
For `COc1ccc(OC)c(NC(=O)CC(C)=O)c1`, the Potency result in assay [9] and in [3] was “inactive” in each case. Besides, the result in [2], in [4], in assay [5] and in [8] was inactive.
Consider `O=C(O)c1ccc(OCCN2CCCCC2)cc1`, for which the Potency entry in assay [1] and in assay [3] was “inactive” throughout. For the same compound, the compound was classed as inactive in [2], in assay [4] and in assay [8].
Turning to `CC(C)=CC(C)(C)C`, the Potency entry in assay [9] and in assay [3] was “inactive” in each case. In addition, the result in assay [2], in [4], in [5] and in assay [8] was inactive.
With `O=S(=O)(O)c1cc(O)ccc1O`, the compound was classed as inactive in assay [2], in assay [4] and in [8].
Turning to `CCC(C)(CCC(C)C)C(=O)[O-].CCC(C)(CCC(C)C)C(=O)[O-].[Zn+2]` (stereo unspecified), the Potency result in [3] was “inactive”. Moreover, the result in [4] and in assay [5] was inactive.
Consider `COc1ccc(N=Nc2cc(C)c(N=Nc3ccc(S(=O)(=O)O)cc3)cc2OC)cc1`, for which the Potency in [6] is 48.6 µM (active). Besides, the compound was called inactive in assay [7], in assay [2], in assay [4], in assay [5] and in [8].
With `C/C=C(\C)C(=O)OCC/C=C\CC`, the Potency result in assay [9] and in assay [3] was “inactive” in each case. The compound was called inactive in assay [2], in assay [4] and in [5].
`CC(C)CCC(=O)CCC(C)C`: the Potency entry in assay [6] and in assay [1] was “inactive” in each case. In addition, the result in [7], in assay [2], in [4], in assay [5] and in assay [8] was inactive.
With `COc1cc([N+](=O)[O-])ccc1N`, the Potency entry in [10] and in [3] was “inactive” throughout. Also, the result in assay [4], in assay [5] and in [8] was inactive.
For `CC(=O)N1CCN(c2ccc(O)cc2)CC1`, the Potency result in assay [1] was “inactive”. In addition, the result in assay [2], in assay [4], in assay [5] and in [8] was inactive.
Take `C=CCOc1c(Br)cc(Br)cc1Br`: the Potency entry in assay [6], in assay [1] and in assay [3] was “inactive” throughout. For the same compound, the compound was called inactive in assay [7], in assay [4], in assay [5] and in assay [8].
For `Nc1nc(=O)n([C@@H]2O[C@H](CO)[C@@H](O)[C@@H]2F)cc1I`, the call in assay [2], in assay [4] and in assay [8] was inactive. For the same compound, the Potency entry in assay [3] was “inactive”.
With `c1ccc(CNc2ncnc3nc[nH]c23)cc1`, the outcome in assay [2], in [4] and in assay [5] was inactive. The Potency result in assay [3] is “inactive”.
On to `c1ccccc1`, for which the Potency result in assay [1] and in assay [3] was “inactive” in each case. Besides, the compound was called inactive in [2], in [4], in [5] and in assay [8].
`CCCCCCCCCCCCCCCCCCN(C)C`: the outcome in assay [2], in assay [4], in assay [5] and in [8] was inactive. Also, the Potency result in assay [3] is “inactive”.
Turning to `CCOC(=O)C(=O)c1csc(NC=O)n1`, the result in assay [2], in [4] and in assay [5] was inactive. For the same compound, in assay [3], the Potency entry was “inactive”.
In the case of `CCN(CC)C(=O)C1CN2CCc3cc(OC)c(OC)cc3C2CC1OC(C)=O` (stereo unspecified), the result in assay [2], in assay [4], in [5] and in assay [8] was inactive. Moreover, the Potency result in assay [3] is “inactive”.
`CCOC(=O)CC#N`: the Potency result in assay [10], in assay [9], in assay [1] and in assay [3] was “inactive” throughout. Besides, the compound was called inactive in assay [7], in assay [2], in [4], in assay [5] and in assay [8].
Regarding `N#CCCOCCOCCC#N`, the Potency result in assay [6] and in assay [3] was “inactive” throughout. In addition, the call in [7], in assay [2], in [4], in assay [5] and in [8] was inactive.
On to `CCCCC(CC)CNC(=O)CC(C)OC(=O)CCC(=O)O` (stereo unspecified), for which the compound was called inactive in [2], in assay [4], in assay [5] and in assay [8]. The Potency entry in assay [3] is “inactive”.
On to `CC(C)C(=O)Nc1cccc(C(F)(F)F)c1`, for which the outcome in assay [2], in assay [4] and in assay [5] was inactive. Further, in assay [3], the Potency entry is “inactive”.
In the case of `CC(CC(=O)O)CC(C)(C)C` (stereo unspecified), the Potency result in [10], in assay [9] and in [3] was “inactive” each time. The result in assay [7], in [2], in assay [4] and in assay [5] was inactive.
Take `CC(C)COC(=O)/C=C/c1ccccc1`: the Potency entry in assay [10], in assay [9] and in assay [3] was “inactive” in each case. The result in assay [2], in assay [4] and in assay [8] was inactive.
As to `Cc1ccc(C(=O)C(=O)O)cc1C`, the Potency entry in assay [1] and in [3] was “inactive” in each case. The compound was called inactive in [2], in assay [4], in [5] and in assay [8].
